Consider 21 molecules from PubChem BioAssay (NCI).

About 79,000 compounds went through this panel and 15% of them were active in at least one assay; those are over-represented in the sample as a whole. A number with no mark means an inactive call. The source made the active and inactive calls. Cut-off read from the data, not from the text of the source: active = growth inhibition above about 70%; inactive = the rest.

The nature of assay [1]: NCI Yeast Anticancer Drug Screen. Data for the rad50 strain (AID 155).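 Note: 0% = growth of vehicle-only cultures of the same strain.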 The following applies: S. cerevisiae rad50 strain growth inhibition; at 50.0 µM; stronger effect = higher value. In outline:
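Compounds were tested on a yeast strain with an engineered DNA damage repair alteration; the reported value is growth inhibition normalised to vehicle treatment.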

Assay [2] can be described thus: NCI Yeast Anticancer Drug Screen. Data for the mec2-1 strain (AID 157). The settings on record: S. cerevisiae mec2-1 strain, at 50.0 µM, stronger effect = higher value. In outline: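 Yeast mec2-1 mutant treated with compound. Readout: growth inhibition vs vehicle controls.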
The nature of assay [3]: NCI Yeast Anticancer Drug Screen. Data for the sgs1 mgt1 strain (AID 161).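 Note: 0% = growth of cultures given vehicle only.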 The following applies: S. cerevisiae sgs1 mgt1 strain, at 50.0 µM, stronger effect = higher value. The gist of the method:
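Genetically altered yeast, compound exposure, growth inhibition relative to vehicle.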

The nature of assay [4]: NCI Yeast Anticancer Drug Screen. Data for the cln2 rad14 strain (AID 165).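 Note: 0% = growth equal to vehicle treated cultures.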 The settings on record: S. cerevisiae cln2 rad14 strain, at 50.0 µM, stronger effect = higher value. The gist of the method: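 cln2 rad14 yeast strain; compound exposure; growth inhibition read vs vehicle controls.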
Assay [5] in a line: NCI Yeast Anticancer Drug Screen. Data for the bub3 strain (AID 167). The settings on record: S. cerevisiae bub3 mutant strain, at 50.0 µM, stronger effect = higher value. The gist of the method:
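Growth of a checkpoint-deficient yeast mutant is measured after compound exposure. Values represent inhibition relative to vehicle.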

Assay [6] can be described thus: NCI Yeast Anticancer Drug Screen. Data for the mlh1 rad18 strain (AID 175). The following applies: S. cerevisiae mlh1 rad18 strain growth inhibition; at 50.0 µM; stronger effect = higher value. The gist of the method: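 Yeast w/ defined DNA-repair lesions; compound exposure; growth vs vehicle controls → % inhibition.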

On to `N#CC(C(=N/O)/C(=N\O)C(C#N)c1ccccc1)c1ccccc1` (stereo unspecified), for which the growth inhibition in assay [1] was -3.35%; in assay [2] it was -11.1%; in assay [3], 2.55%; in assay [4], -4%; in assay [5], -5.75%; in assay [6] it was 25.1%.
For `CON1C(=O)c2ccccc2C1=O`, the growth inhibition in assay [1] is 1.15%; in assay [2] it was 4%; in assay [3], -7.85%; in assay [4], -4.6%; in assay [5], -22.4%; in assay [6], -9.3%.
Turning to `c1cncc(CCc2ccncc2)c1`, the growth inhibition in assay [1] is -18.9%; in assay [2] it was -60.9%; in assay [3], -27.2%; in assay [4], 12.3%; in assay [5], -14.2%; in assay [6] it was 18.6%.
As for `CON[N+]([O-])=NC(C)C`, the growth inhibition in assay [1] is 27.6%; in assay [2] it was 6.3%; in assay [3], 21.6%; in assay [4] it was 11.5%; in assay [5] it was 17%; in assay [6] it was 21.8%.
Consider `COc1ccc(NC(=O)Oc2ccccc2-c2ccccc2)cc1`, for which the growth inhibition in assay [1] is 1.1%; in assay [2], 14.3%; in assay [3] it was -1.7%; in assay [4], -18.1%; in assay [5] it was -6.7%; in assay [6], -12.3%.
As to `CC(C)CC1CC(=O)C(=O)C(CC(C)C)C1` (stereo unspecified), the growth inhibition in assay [1] is 8.25%; in assay [2] it was 0.5%; in assay [3] it was 3.45%; in assay [4] it was -17.5%; in assay [5] it was 3.95%; in assay [6] it was -1.05%.
`CC(=O)OCc1ccc(C)c(COC(C)=O)c1`: the growth inhibition was 3.45% in assay [1]; -20.6% in assay [2]; -9.4% in assay [3]; 3.8% in assay [4]; 1.1% in assay [5]; -9.4% in assay [6].
Consider `O=C1OC(c2ccccc2)=N/C1=C\c1ccc(F)cc1`, for which the growth inhibition in assay [1] was -10.4%; in assay [2], -17.5%; in assay [3], -1.75%; in assay [4], -10.2%; in assay [5], -19.3%; in assay [6] it was -3.75%.
As to `O=C1CC[C@@H](S(=O)(=O)c2ccccc2)[C@@H](/C=C/c2ccccc2)O1`, the growth inhibition in assay [1] was -26.8%; in assay [2], -1.75%; in assay [3], 7.15%; in assay [4], -12.8%; in assay [5] it was -10.7%; in assay [6], -6.7%.
Turning to `O=C(Nc1ccccc1-c1ccccc1)c1cccnc1`, the growth inhibition in assay [1] was 2.65%; in assay [2] it was 22.6%; in assay [3], 9.2%; in assay [4], 8.1%; in assay [5], -11.2%; in assay [6] it was 5.45%.
`C=CCC1(C(=O)NC)c2ccccc2-c2ccccc21`: the growth inhibition in assay [1] is -8.85%; in assay [2] it was -6.4%; in assay [3] it was 1%; in assay [4] it was -18.8%; in assay [5] it was 43.1%; in assay [6] it was -38.1%.
Consider `Cc1ccc2c(c1)OC(=O)CC2`, for which the growth inhibition is 10.3% in assay [1]; -9.65% in assay [2]; -3.25% in assay [3]; -18.8% in assay [4]; -4.1% in assay [5]; -4.3% in assay [6].
Consider `O=C(NCCCCCCNC(=O)c1cc(-c2ccccc2)nc2ccccc12)c1cc(-c2ccccc2)nc2ccccc12`, for which the growth inhibition in assay [1] was -33%; in assay [2] it was -18%; in assay [3] it was -42.6%; in assay [4], -17.4%; in assay [5] it was -27.3%; in assay [6], -17.4%.
`CCCCN(CCCC)CC(O)c1cc(Cc2ccccc2)nc2c(Cl)cc(Cl)cc12` (stereo unspecified): the growth inhibition in assay [1] was 95.3% (active); in assay [2], 95.5% (active); in assay [3] it was 96.8% (active); in assay [4], 89.8% (active); in assay [5], 95% (active); in assay [6] it was 96.2% (active).
For the molecule `C[N+](C)(C)CCc1ccc2ccccc2c1`, the growth inhibition in assay [1] is 12.2%; in assay [2] it was 11.8%; in assay [3], 9.35%; in assay [4], 0.1%; in assay [5], 5.7%; in assay [6] it was 12.8%.
For `O=C(O)c1ccc(C(=O)c2ccc(Cl)cc2)cc1`, the growth inhibition is 31.9% in assay [1]; 44.5% in assay [2]; 42.4% in assay [3]; -6.35% in assay [4]; 13.6% in assay [5]; 34.6% in assay [6].
As for `CCCCCc1c2nc(c(CCCCC)c3ccc([nH]3)c(CCCCC)c3ccc([nH]3)c(CCCCC)c3nc1C=C3)C=C2`, the growth inhibition was 0.1% in assay [1]; -11.8% in assay [2]; -10.3% in assay [3]; 23.1% in assay [4]; -10.5% in assay [5]; -15.6% in assay [6].
Turning to `CCN(CC)CCCC#CCN1CCOCC1`, the growth inhibition in assay [1] is -39.5%; in assay [2], -48.5%; in assay [3], -21.4%; in assay [4], -16.9%; in assay [5] it was -44.7%; in assay [6] it was -20.1%.
As to `CCC1(C)NC(=O)OC1=O` (stereo unspecified), the growth inhibition in assay [1] was 2.25%; in assay [2], -5.7%; in assay [3], -27.6%; in assay [4], 7.75%; in assay [5], 20.5%; in assay [6], 4.65%.
Consider `CCOC(=O)C1=CCOc2cc(N(C)C)ccc21`, for which the growth inhibition in assay [1] was -9.25%; in assay [2], 9.15%; in assay [3], -1.25%; in assay [4] it was 32.4%; in assay [5], 8.75%; in assay [6], -6.9%.
Take `O=C(c1ccco1)N(C(=S)N1CCN(c2ccccc2)CC1)C1CCCCC1`: the growth inhibition in assay [1] is 16.4%; in assay [2], 25.4%; in assay [3], 26.4%; in assay [4] it was 36%; in assay [5], 24.4%; in assay [6] it was 19.1%.
